Test results published in PubChem BioAssay AID720507 (National Center for Advancing Translational Sciences (NCATS), 2013).
About 140 (6.1%) of roughly 2,300 compounds were called active. Inconclusive results (about 18%) are left out. Calls follow the shape of the dose curve; as a rule, active = well fitted activation curve with a large enough effect; inconclusive = small, poorly fitted or top-dose-only effect; inactive = flat fitted curve, though single readings scatter. A selection follows.

Target: D(2) dopamine receptor (Homo sapiens) (UniProt P14416)
Sequence (P14416 whole entry, looked up): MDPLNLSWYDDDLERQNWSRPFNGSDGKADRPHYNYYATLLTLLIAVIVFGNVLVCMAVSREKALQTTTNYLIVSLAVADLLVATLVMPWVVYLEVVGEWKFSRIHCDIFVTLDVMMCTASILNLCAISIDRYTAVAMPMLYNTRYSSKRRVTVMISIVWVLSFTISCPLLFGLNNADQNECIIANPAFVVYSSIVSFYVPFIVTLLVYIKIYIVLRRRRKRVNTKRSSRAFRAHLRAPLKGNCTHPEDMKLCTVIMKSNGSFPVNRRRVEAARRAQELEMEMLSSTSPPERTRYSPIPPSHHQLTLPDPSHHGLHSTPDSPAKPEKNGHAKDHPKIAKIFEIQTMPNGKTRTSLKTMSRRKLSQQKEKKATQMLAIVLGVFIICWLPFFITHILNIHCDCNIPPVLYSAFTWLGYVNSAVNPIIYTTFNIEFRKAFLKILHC
Assay: qHTS of D3 Dopamine Receptor Agonist: D2 Dopamine Receptor B-arrestin Agonist Counterscreen; also: nearly all actives have a fitted effect of over 70% in size; as to activation: % of control where 0% means no effect
Conditions: DiscoveRx PathHunter D2 beta-arrestin, luminescence, 90 min; series mostly up to 76.9 µM; activation: at the top concentration
Text: D3 DARs represent a very important target for the treatment of several neuropsychiatric disorders. Indeed, one of the most promising therapeutic applications for the D3 DAR is in the area of addiction and related disorders. […] These findings have been observed with a number of addictive substances including cocaine, amphetamine, nicotine, and alcohol. […] Increased D3 DAR activity can thus lead to neuroprotective and neurorestorative actions in the CNS. […] This assay is used to profile the activity of the identified D3 dopamine receptor agonist against the D2 dopamine receptor. Greater than 10% of the maximum dopamine agonist response is desired for this assay. NIH Molecular Libraries Probe Production Centers Network [MLPCN] NIH Chemical Genomics Center [NCGC] MLPCN Grant: NS064831 Assay Submitter (PI): David Sibley
DiscoveRx D2 cells were thawed from frozen stock and seeded at 2,100 cells/ 3 uL/well media (DiscoveRx Plating Reagent 2) with MultiDrop Combi dispenser (Thermo Scientific, Logan, UT) onto white tissue culture treated 1536-well Aurora plates (Brooks Automation, Chelmsford, MA) and allowed to attach overnight at 37 deg C, 5% CO2. Next, 23 nL/well of compound solutions in DMSO were added with a pintool transfer (Kalypsis, San Diego, CA). […] The rest of the plate was dispensed with buffer only, 1 uL/well as well. The cells were stimulated by compounds or dopamine control for 90 minutes at 37 deg C, 5% CO2, after which 1.5 ul/well of DiscoveRx detection reagent was added with BioRAPTR FRD dispenser. The detection reagent was prepared by mixing of Galacton Star Substrate, Emerald II solution and PathHunter buffer (supplied by the assay kit) together at 1:5:19 proportion accordingly just prior to dispensing. The plates were incubated at ambient temperature for 1 hour and then the luminescent signal was read on ViewLux plate reader (PerkinElmer, Waltham, MA).
Potency is read from the fitted curve at half-maximal effect.

SMILES | activation | Potency
Cc1ccc(S(=O)(=O)N2CC(O)C[C@H]2C(=O)OCC(=O)Nc2ccc(N3CCOCC3)cc2)cc1C (stereo partly drawn) | -1.51% (inactive) | 
O=C(c1ccc2c(c1)OCCO2)C1CCN(S(=O)(=O)c2cccc(F)c2)CC1 | 1.28% (inactive) | 
Cc1ccc(CN2CCN(c3ncccn3)CC2)c(C)c1 |  | 50.1 µM (active)
CC[C@H](C)C(=O)N[C@H]1CCCN1C(=O)/C=C/c1ccccc1 | -0.497% (inactive) | 
Cn1c(=O)c(=O)n(C)c2cc(S(=O)(=O)NCCN3CCN(c4ccccc4F)CC3)ccc21 | 21.6% (inactive) | 
O=C(CCn1c(=O)[nH]c2ccccc2c1=O)NCCCN1CCN(c2cccc(Cl)c2)CC1 | 12.8% (inactive) | 
CC(=O)OC(C)C[N+](C)(C)C (stereo not drawn) | -1.97% (inactive) | 
CCN(CCCNC(=O)c1ccc2c(c1)NC(=O)CN2C)c1cccc(C)c1 | 9.85% (inactive) | 
Cc1cc(C(=O)NNC(=O)c2ccccc2O)c(C)o1 | -1.85% (inactive) | 
O=C(OCc1nc2ccccc2[nH]1)C1CCCCC1 | 10.5% (inactive) | 
O=c1cc(CCl)nc2scc(-c3ccccc3)n12 | -4.57% (inactive) | 
O=C(CC1NCCc2ccccc21)Nc1cccc(Cl)c1 (stereo not drawn) | -6.22% (inactive) | 
O=C(CN1CCN(c2ccccn2)CC1)NC1CCCCC1 | 8.31% (inactive) | 
CNC(=O)NC(=O)C(C)N1CCN(C/C=C/c2ccccc2)CC1 (stereo not drawn) | 5.3% (inactive) | 
OCC[C@H]1C[C@H](O)[C@@H](O)[C@]2(Cc3ccccc3CO2)O1 | -1.68% (inactive) | 
O=C(CN1CCN(S(=O)(=O)c2cc(Cl)ccc2Cl)CC1)c1ccc(O)c(O)c1 | 13.6% (inactive) | 
COc1ccc([C@H]2CC(=O)C=C(c3ccc(OC(F)(F)F)cc3)C2)cc1OC | 20.6% (inactive) | 
COc1cccc(NC(=O)C2CCCN(c3ncnc4c3nc3n4CCCCC3)C2)c1 (stereo not drawn) | -3.08% (inactive) | 
COc1ccc(C2NC(=O)C(=O)/C2=C(\O)c2ccc(Cl)cc2)cc1OC (stereo not drawn) | -3.12% (inactive) | 
O=C(O[C@H]1[C@H](Cc2ccccc2)NS(=O)(=O)[C@H]2C[C@@H]3C=C[C@]12O3)c1ccc([N+](=O)[O-])cc1 | -0.26% (inactive) | 
CCn1c(=O)n(CC)c2cc(N3CCCC3)c(NC(=O)c3ccccc3Br)cc21 | 2.89% (inactive) | 

SMILES | activation | Potency
O=C(Nc1ccc(F)cc1F)N1CCCN(CCOc2ccccc2)CC1 | 3.92% (inactive) | 
Cc1cnc(C(=O)N2CCCC(N3CCN(c4ccccc4F)CC3)C2)cn1 (stereo not drawn) | 21.8% (inactive) | 
OC(COCc1ccco1)CN1CCN(c2ccccc2)CC1 (stereo not drawn) | 18.6% (inactive) | 
O=C1c2ccccc2S(=O)(=O)N1CC(O)Cn1c2ccccc2c2ccccc21 (stereo not drawn) | 6.97% (inactive) | 
Cc1cccc(OCC(=O)NCC(=O)N/N=C/c2ccc(N(C)C)cc2)c1 | -2.06% (inactive) | 
CC(C)(C)C(=O)OCc1nc(-c2ccc(O)c(O)c2)cs1 |  | 28.2 µM (active)
NS(=O)(=O)c1ccc(CCNS(=O)(=O)c2cccc3cccnc23)cc1 | -1.71% (inactive) | 
Cc1ccccc1Nc1nc(N)nc(CN2CCN(c3ccccn3)CC2)n1 | -0.216% (inactive) | 
O=C(CCCn1c(=O)[nH]c2cc(Cl)ccc2c1=O)NCCN1CCN(c2ccccc2)CC1 | 10.7% (inactive) | 
O=C(NC1CCCCC1)c1ccc2c(=O)n(CC3CCCO3)c(=O)[nH]c2c1 (stereo not drawn) | 10.1% (inactive) | 
O=C(CN1CCN(c2ncccn2)CC1)Nc1ccccc1C(F)(F)F | 17.1% (inactive) | 
Cc1ccc(O)c(-c2cc(C(=O)Nc3c(C)n(C)n(-c4ccccc4)c3=O)[nH]n2)c1 | -2.19% (inactive) | 
CC1(C)CC(=O)C=C(c2ccc3ncccc3c2)C1 | -1.87% (inactive) | 
O=C(Nc1cccc(-c2nc3ccccc3[nH]2)c1)c1ccc(C(=O)Nc2cccc(-c3nc4ccccc4[nH]3)c2)cc1 | 4.47% (inactive) | 
Cn1c(C(=O)NCCCN2CCN(c3cccc(Cl)c3)CC2)cc2c(=O)n(C)c3ccccc3c21 | 9.01% (inactive) | 
O=C(c1ccccc1)c1ccc(OCC(O)CN2CCCC2)cc1 (stereo not drawn) | -1.06% (inactive) | 
Cc1cccc(C)c1NC(=O)CNC(=O)c1ccc2c(c1)OCCO2 | -1.89% (inactive) | 
O=C1C=C(c2cccc(Br)c2)C[C@@H](c2ccc(F)cc2)C1 | -3.31% (inactive) | 
CN(C)CCOC(=O)C(c1ccccc1)C1(O)CCCC1 (stereo not drawn) | -3.98% (inactive) | 
CC(CCc1ccccc1)NCC(O)c1cccc([N+](=O)[O-])c1 (stereo not drawn) | 11.9% (inactive) | 
O=C(CCN1CCN(C/C=C/c2ccccc2)CC1)Nc1ccccc1Cl | 18.6% (inactive) | 

SMILES | activation | Potency
CCn1cc(C(=O)N2CCN(Cc3ccc4c(c3)OCO4)CC2)c2cc(OC)c(OC)cc2c1=O | 18.8% (inactive) | 
CCC(CC)NC(=O)/C=C/c1cccc([N+](=O)[O-])c1 | -0.402% (inactive) | 
O=C(c1c(F)cccc1F)N1CCN(S(=O)(=O)c2ccc3c(c2)OCCO3)CC1 | 2.32% (inactive) | 
CC(C)(C)n1ncc2c(=O)n(Cc3c(Cl)cccc3Br)cnc21 | 6.34% (inactive) | 
COc1ccc([C@H]2CC(=O)C=C(c3ccc(CO)cc3)C2)cc1 | 1.16% (inactive) | 
CCCN1CC=C2C(C#N)=C(N)C(C#N)(C#N)C(c3cc(OC)ccc3OC)C2C1 (stereo not drawn) | -1.56% (inactive) | 
CCOC(=O)[C@H]1[C@H]2COc3ccc(C)cc3[C@@H]2N2C(=O)CN(Cc3ccc(F)cc3)C(=O)[C@@]12C | 5.21% (inactive) | 
O=C(COc1coc(CN2CCN(c3ccccc3)CC2)cc1=O)Nc1ccccc1F | 18.8% (inactive) | 
CC(C)CCN1CCN(Cc2cn[nH]c2C2CCCCC2)CC1CCO (stereo not drawn) | 3.55% (inactive) | 
CCC(=O)c1ccc(OCC(=O)Nc2ccc(N3CCCCC3)cc2)cc1 | -0.473% (inactive) | 
CS/C(=C\C(=O)c1ccco1)Nc1ccccc1Cl | 6.85% (inactive) | 
COc1ccc(N2CCN(Cc3cc(=O)oc4ccc5ccccc5c34)CC2)cc1 | 3.24% (inactive) | 
Cc1c(CC(=O)N2CCN(C(=O)C3COc4ccccc4O3)CC2)c(=O)oc2c(O)c(O)ccc12 (stereo not drawn) |  | 31.6 µM (active)
O=C(C1CC(=O)N(c2ccc(F)cc2)C1)N1CCN(c2ccccc2)CC1 (stereo not drawn) | -2.2% (inactive) | 
CCCCC(=O)NNC(=S)NC(=O)C(c1ccccc1)c1ccccc1 | -7.08% (inactive) | 
O=C1CC[C@H](O)CCN1[C@H](CSc1ccc(Br)cc1)Cc1ccccc1 | 0.237% (inactive) | 
CCCN(CC(=O)Nc1ccccc1C)C(=O)c1ccc2[nH]c3c(c2c1)CC(C)CC3 (stereo not drawn) | 2.25% (inactive) | 
CN(CCO)S(=O)(=O)c1ccc2c(c1)C(=O)c1cc(S(=O)(=O)N(C)CCO)ccc1-2 | -1.49% (inactive) | 
Cc1c(CN2CC[C@@H](N3CCN(c4ccccn4)CC3)[C@H](O)C2)[nH]c2ccc(F)cc12 |  | 28.2 µM (active)
COc1ccc(CC(NC(C)=O)C(=O)N2CCN(C(=O)Nc3cccc(Cl)c3)CC2)cc1OC (stereo not drawn) | -3.65% (inactive) | 
CN1CCN(S(=O)(=O)c2cccc(C(=O)Nc3sccc3C#N)c2)CC1 | -0.355% (inactive) | 
